Data: PubChem BioAssay AID1159580 (chemical genetic matrix, 2015)
Where “and” joins values, the source holds several entries; their conditions need not be identical. Equal entries are not always repeated. In all, about 5,500 compounds went through this assay and about 2,000 (36%) were called active. Roughly 18% stayed inconclusive and do not appear here. No stated cut-off is given here; in the data, active means normalized growth mostly below about 0.91 (no sharp cut-off); inconclusive means no clear call, values can overlap the other calls; inactive means mostly above about 0.92. The list shows a part of the results.

Experiment: chemical genetic growth profiling, strain panel (AID 1159580);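 further: tested at 20 µM; growth read once vehicle control cultures reached saturation at 30 °C; 1 = growth at the plate median or of vehicle wells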
Settings: S. cerevisiae deletion strains, growth OD

Measured: normalized growth

CC(C)=CCOc1cc2oc(=O)ccc2cc1O
active: locus YDL192W, strain arf1, stronger effect = lower value 0.879 | locus YDR318W, strain mcm21, stronger effect = lower value 0.902 | locus YDR392W, strain spt3, stronger effect = lower value 0.706 | locus YDR502C, strain sam2, stronger effect = lower value 0.909 | locus YER155C, strain BEM2 (second series), stronger effect = lower value 0.685 | locus YER167W, strain BCK2, stronger effect = lower value 0.881 | locus YGL086W, strain mad1, stronger effect = lower value 0.882 | locus YGL253W, strain hxk2, stronger effect = lower value 0.899 | locus YGR252W, strain gcn5, stronger effect = lower value 0.713 | locus YHR129C, strain ARP1, stronger effect = lower value 0.918 | locus YHR200W, strain rpn10, stronger effect = lower value 0.895 | locus YIL066C, strain RNR3, stronger effect = lower value 0.85 | locus YKR001C, strain vps1, stronger effect = lower value 0.662 | locus YLR039C, strain RIC1, stronger effect = lower value 0.647 | locus YLR320W, strain mms22, stronger effect = lower value 0.848 | locus YLR330W, strain CHS5, stronger effect = lower value 0.839 | locus YLR418C, strain cdc73, stronger effect = lower value 0.753 | locus YML032C, strain rad52, stronger effect = lower value 0.895 | locus YMR223W, strain ubp8, stronger effect = lower value 0.894 | locus YMR307W, strain GAS1, stronger effect = lower value 0.596 | locus YNL071W, strain lat1, stronger effect = lower value 0.898 | locus YNL233W, strain BNI4, stronger effect = lower value 0.792 | locus YNL307C, strain MCK1, stronger effect = lower value 0.786 | locus YOL147C, strain pex11, stronger effect = lower value 0.885 | locus YOR184W, strain ser1, stronger effect = lower value 0.72 | locus YPL051W, strain arl3, stronger effect = lower value 0.895 | locus YPR163C, strain tif3, stronger effect = lower value 0.849 | strain wtn01, stronger effect = lower value 0.877
inactive: locus YAL021C, strain ccr4, stronger effect = lower value 0.977 | locus YAL026C, strain drs2, stronger effect = lower value 0.919 | locus YAL030W, strain snc1, stronger effect = lower value 0.978 | locus YBL061C, strain skt5, stronger effect = lower value 0.94 | locus YBR009C, strain hhf1, stronger effect = lower value 0.937 | locus YBR021W, strain FUR4, stronger effect = lower value 0.876 | locus YBR023C, strain chs3, stronger effect = lower value 0.929 | locus YBR171W, strain sec66, stronger effect = lower value 0.915 | locus YBR229C, strain ROT2, stronger effect = lower value 0.967 | locus YBR231C, strain swc5, stronger effect = lower value 0.93 | locus YBR279W, strain paf1, stronger effect = lower value 0.962 | locus YCL011C, strain gbp2, stronger effect = lower value 0.911 | locus YCL016C, strain dcc1, stronger effect = lower value 0.965 | locus YCL029C, strain bik1, stronger effect = lower value 0.961 | locus YCL061C, strain MRC1, stronger effect = lower value 0.94 | locus YCL069W, strain vba3, stronger effect = lower value 0.94 | locus YCR088W, strain abp1, stronger effect = lower value 0.957 | locus YDL005C, strain med2, stronger effect = lower value 0.956 | locus YDL035C, strain GPR1, stronger effect = lower value 0.894 | locus YDL040C, strain nat1, stronger effect = lower value 0.951 | locus YDL074C, strain BRE1, stronger effect = lower value 0.808 | locus YDL101C, strain DUN1, stronger effect = lower value 0.935 | locus YDL185W, strain tfp1, stronger effect = lower value 0.965 | locus YDR001C, strain nth1, stronger effect = lower value 0.965 | locus YDR069C, strain doa4, stronger effect = lower value 0.944 | locus YDR101C, strain arx1, stronger effect = lower value 0.919 | locus YDR137W, strain rgp1, stronger effect = lower value 0.881 | locus YDR159W, strain sac3, stronger effect = lower value 0.881 | locus YDR162C, strain NBP2, stronger effect = lower value 0.876 | locus YDR195W, strain ref2 1.02 | locus YDR297W, strain sur2, stronger effect = lower value 0.969 | locus YDR334W, strain swr1, stronger effect = lower value 0.927 | locus YDR335W, strain msn5, stronger effect = lower value 0.968 | locus YDR388W, stronger effect = lower value 0.96 | locus YEL003W, strain gim4, stronger effect = lower value 0.935 | locus YEL037C, strain rad23, stronger effect = lower value 0.941 | locus YEL061C, strain CIN8 (second series), stronger effect = lower value 0.938 | locus YEL061C, strain CIN8, stronger effect = lower value 0.957 | locus YER015W, strain faa2, stronger effect = lower value 0.937 | locus YER016W, strain bim1, stronger effect = lower value 0.962 | locus YER110C, stronger effect = lower value 0.971 | locus YER111C, strain swi4, stronger effect = lower value 0.95 | locus YER155C, strain BEM2, stronger effect = lower value 0.962 | locus YFR010W, strain ubp6, stronger effect = lower value 0.942 | locus YGL078C, strain dbp3, stronger effect = lower value 0.97 | locus YGL167C, strain pmr1, stronger effect = lower value 0.939 | locus YGL173C, strain kem1, stronger effect = lower value 0.926 | locus YGL227W, strain vid30, stronger effect = lower value 0.957 | locus YGL240W, strain doc1, stronger effect = lower value 0.886 | locus YGL248W, strain PDE1, stronger effect = lower value 0.9 | locus YGR135W, strain pre9, stronger effect = lower value 0.915 | locus YHR013C, strain ard1, stronger effect = lower value 0.955 | locus YHR027C, strain rpn1, stronger effect = lower value 0.956 | locus YHR030C, strain SLT2, stronger effect = lower value 0.947 | locus YHR079C, strain IRE1 (second series), stronger effect = lower value 0.974 | locus YHR079C, strain IRE1, stronger effect = lower value 0.936 | locus YHR094C, strain hxt1, stronger effect = lower value 0.97 | locus YHR142W, strain chs7, stronger effect = lower value 0.878 | locus YIL073C, strain SPO22, stronger effect = lower value 0.975 | locus YIL125W, strain kgd1, stronger effect = lower value 0.948 | locus YIR030C, strain dcg1, stronger effect = lower value 0.97 | locus YJL092W, strain hpr5, stronger effect = lower value 0.927 | locus YJL095W, strain BCK1 (second series), stronger effect = lower value 0.948 | locus YJL095W, strain BCK1, stronger effect = lower value 0.858 and 0.946 | locus YJL115W, strain asf1, stronger effect = lower value 0.949 | locus YJL129C, strain trk1, stronger effect = lower value 0.904 | locus YJL134W, strain LCB3, stronger effect = lower value 0.963 | locus YJL154C, strain vps35, stronger effect = lower value 0.966 | locus YJL164C, strain tpk1, stronger effect = lower value 0.974 | locus YJL166W, strain qcr8, stronger effect = lower value 0.94 | locus YJL168C, strain set2, stronger effect = lower value 0.977 | locus YJL187C, strain SWE1 (second series), stronger effect = lower value 0.889 | locus YJL187C, strain SWE1, stronger effect = lower value 0.951 | locus YJR066W, strain TOR1, stronger effect = lower value 0.92 | locus YKL009W, strain mrt4, stronger effect = lower value 0.916 | locus YKL068W, stronger effect = lower value 0.97 | locus YKL085W, strain MDH1 (second series), stronger effect = lower value 0.959 | locus YKL085W, strain MDH1, stronger effect = lower value 0.959 | locus YKL160W, strain elf1, stronger effect = lower value 0.981 | locus YKL190W, strain CNB1, stronger effect = lower value 0.953 | locus YKR026C, strain gcn3, stronger effect = lower value 0.927 | locus YKR091W, strain srl3, stronger effect = lower value 0.96 | locus YLL001W, strain dnm1, stronger effect = lower value 0.964 | locus YLL026W, stronger effect = lower value 0.941 | locus YLL041C, strain sdh2, stronger effect = lower value 0.934 | locus YLR027C, strain aat2, stronger effect = lower value 0.939 | locus YLR058C, strain SHM2, stronger effect = lower value 0.905 | locus YLR102C, strain apc9, stronger effect = lower value 0.974 | locus YLR113W, strain HOG1, stronger effect = lower value 0.977 | locus YLR221C, strain rsa3, stronger effect = lower value 0.916 | locus YLR258W, strain gsy2, stronger effect = lower value 0.951 | locus YLR262C, strain YPT6 (second series), stronger effect = lower value 0.956 | locus YLR268W, strain sec22, stronger effect = lower value 0.9 | locus YLR342W, strain FKS1, stronger effect = lower value 0.946 | locus YLR357W, strain rsc2, stronger effect = lower value 0.952 | locus YLR370C, strain arc18, stronger effect = lower value 0.925 | locus YLR371W, strain rom2, stronger effect = lower value 0.934 | locus YLR384C, strain iki3, stronger effect = lower value 0.966 | locus YML016C, strain PPZ1, stronger effect = lower value 0.948 | locus YML120C, strain ndi1, stronger effect = lower value 0.953 | locus YML124C, strain tub3, stronger effect = lower value 0.949 | locus YMR058W, strain fet3, stronger effect = lower value 0.934 | locus YMR078C, strain ctf18, stronger effect = lower value 0.963 | locus YMR125W, strain sto1, stronger effect = lower value 0.956 | locus YMR129W, stronger effect = lower value 0.961 | locus YMR205C, strain PFK2, stronger effect = lower value 0.934 | locus YMR231W, strain pep5, stronger effect = lower value 0.929 | locus YNL067W, strain RPL9B, stronger effect = lower value 0.912 | locus YNL128W, strain TEP1, stronger effect = lower value 0.929 | locus YNL183C, strain NPR1, stronger effect = lower value 0.923 | locus YNL209W, strain ssb2, stronger effect = lower value 0.971 | locus YNL248C, strain rpa49, stronger effect = lower value 0.98 | locus YNL250W, strain rad50, stronger effect = lower value 1 | locus YNL271C, strain bni1, stronger effect = lower value 0.97 | locus YNL298W, strain CLA4, stronger effect = lower value 0.955 | locus YNL322C, strain KRE1 (second series), stronger effect = lower value 0.928 | locus YNR049C, strain mso1, stronger effect = lower value 0.942 | locus YNR052C, strain pop2, stronger effect = lower value 0.997 | locus YOL012C, strain htz1 0.93 | locus YOR001W, strain rrp6, stronger effect = lower value 0.906 | locus YOR061W, strain CKA2, stronger effect = lower value 0.959 | locus YOR069W, strain VPS5, stronger effect = lower value 0.951 | locus YOR070C, strain gyp1, stronger effect = lower value 0.947 | locus YOR080W, strain dia2, stronger effect = lower value 0.947 | locus YOR083W, strain WHI5, stronger effect = lower value 0.977 | locus YOR106W, strain vam3, stronger effect = lower value 0.94 | locus YOR136W, strain idh2, stronger effect = lower value 0.957 | locus YOR144C, strain elg1, stronger effect = lower value 0.945 | locus YOR231W, strain MKK1, stronger effect = lower value 0.924 | locus YOR265W, strain rbl2, stronger effect = lower value 0.949 | locus YOR270C, strain vph1, stronger effect = lower value 0.799 | locus YOR290C, strain snf2, stronger effect = lower value 0.917 | locus YOR316C, strain cot1, stronger effect = lower value 0.973 | locus YPL078C, strain atp4, stronger effect = lower value 0.962 | locus YPL106C, strain sse1, stronger effect = lower value 0.908 | locus YPL240C, strain hsp82, stronger effect = lower value 0.937 | locus YPL241C, strain CIN2, stronger effect = lower value 0.963 | locus YPL256C, strain CLN2, stronger effect = lower value 0.906 | locus YPR119W, strain clb2, stronger effect = lower value 0.971 | locus YPR141C, strain kar3, stronger effect = lower value 0.974 | locus YPR167C, strain met16, stronger effect = lower value 0.942
